Results as given in PubChem BioAssay (NCATS).
Results filed as inconclusive are left out. The source made the active and inactive calls. Calls follow the shape of the dose curve; as a rule, active = well fitted inhibition curve with a large enough effect; inconclusive = small, poorly fitted or top-dose-only effect; inactive = flat fitted curve, though single readings scatter.

Each compound was assayed against Calcium and integrin-binding protein 1 (Homo sapiens) (UniProt Q99828) (assay: Primary qHTS for Identification of Calcium Integrin Binding Protein 1 (CIB1) Competitor (AID 1508620;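 also: GST tagged CIB1 binding a fluorescein labelled alphaIIb integrin peptide tracer; top concentration of the series differs between compounds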)). Conditions: CIB1-GST / FITC-alphaIIb peptide fluorescence polarization; series mostly up to 114 µM; activity change, negative = inhibition: at the top concentration.
Calcium and integrin-binding protein 1 (Homo sapiens), sequence (Q99828 whole entry, looked up): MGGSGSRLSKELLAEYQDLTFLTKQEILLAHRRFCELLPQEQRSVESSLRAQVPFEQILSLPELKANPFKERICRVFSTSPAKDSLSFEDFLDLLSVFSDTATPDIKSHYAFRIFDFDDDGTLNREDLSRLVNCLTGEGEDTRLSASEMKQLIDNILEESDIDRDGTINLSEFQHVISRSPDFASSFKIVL
Summary of the method: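 Fluorescence polarization competition: CIB1-GST (1 uM final) preincubated with compound 15 min at room temperature, then FITC-labeled alphaIIb peptide (100 nM final) added for another 15 min. Polarization read at Ex 480/Em 540.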
% is scaled to controls: 0 for no effect and ±100 for the full control effect.

Compound | activity change, negative = inhibition
O=[N+]([O-])c1ccccc1NCc1ccc(O)c2ncccc12 | 5.31% (inactive)
Cc1ccc(NC(=O)CN2C(=O)N/C(=C\c3cccn3-c3ccc(C(=O)NC#N)cc3)C2=O)cc1 | 8.03% (inactive)
COc1ccc(-c2nnc3n2N=C(c2ccc(OC)c(OC)c2)CS3)cc1 | -2.27% (inactive)
O=C(Nc1ccccc1)Nc1nnc(-c2ccncc2)s1 | 6.04% (inactive)
CCC(=O)Nc1ccc(OCc2cc(C3Nc4ccccc4C(=O)N3Cc3ccccc3)ccc2OC)cc1 (stereo not given) | 8.79% (inactive)
Cc1cnc(-c2ccccc2C(C)C)nc1NCC1CCN(C)CC1 | 2.08% (inactive)
CC(C)(C)c1ccc(C(=O)NCC(=O)OC(C(=O)Nc2cc(C(F)(F)F)ccc2Cl)c2ccccc2)cc1 (stereo not given) | -3.75% (inactive)
O=C(Nc1ccc(Cl)c(Cl)c1)Nc1nnc(C2CCCCC2)s1 | 0.0233% (inactive)
Cc1cc(-c2nc(Nc3ccc(F)c(F)c3)c3ccccc3n2)ccn1 | 14.4% (inactive)
CC(=O)N1CCN(C(=O)COC(=O)c2ccc([S+](C)(=O)[O-])c([N+](=O)[O-])c2)CC1 | -7.43% (inactive)
Cc1ccc(CNc2ccc(N3CCOCC3)cc2)cc1 | -2.76% (inactive)
O=S(=O)(c1ccc2c(c1)OCCO2)N1CCN(S(=O)(=O)c2ccccc2Cl)CC1 | -1.87% (inactive)
CN(C)c1ccc(/C=C/C(=O)Nc2cccc([S+](=O)([O-])Nc3ccccc3F)c2)cc1 | 9.96% (inactive)
Cc1nnc(-c2cnn(C)c2N)n1CCCc1ccncc1 | 2.64% (inactive)
O=[S+]([O-])(Nc1ccc(N2CCNCC2)cc1)c1ccc(NCc2ccc(Cl)cc2O)cc1 | -4.33% (inactive)
O=C(O)c1cccc(-c2noc(-c3ccccc3C(F)(F)F)n2)c1 | -2.68% (inactive)
FC(F)(F)c1cccc(Nc2ccc(CNc3nc(-c4ccccc4C(F)(F)F)nc4ccccc34)cc2)c1 | 4.13% (inactive)
COc1cc(-c2ccc3ncnc(NCC4CCCO4)c3c2)cc(OC)c1OC (stereo not given) | 0.423% (inactive)
CC(=O)N[C@H](C(=O)N[C@@H](C)C(=O)N[C@H](C#N)CC(=O)O)C(C)C | 3.24% (inactive)
O=C(O)c1ccc(-c2noc(-c3cccc(Cl)c3)n2)cc1 | 0.425% (inactive)

Compound | activity change, negative = inhibition
O=C(CNC(=O)c1ccccc1Cl)OC(C(=O)Nc1cc(C(F)(F)F)ccc1Cl)c1ccccc1 (stereo not given) | 3.67% (inactive)
COc1cccc(C2c3c(ncn(-c4cccc(OC)c4)c3=N)Oc3ccc4ccccc4c32)c1 (stereo not given) | 8.33% (inactive)
O=C1CCc2cc(S(=O)(=O)Nc3ccncc3)ccc2N1 | 5.68% (inactive)
O=C1c2ccccc2C(=O)N1c1ccccn1 | 0.0842% (inactive)
COc1ccc(C2Nc3ccccc3C(=O)N2Cc2cccs2)cc1COc1c(C)cc(NC(C)=O)cc1C (stereo not given) | 5.9% (inactive)
Cn1c2cc(B(O)O)sc2c2cnn(Cc3c(F)cccc3F)c(=O)c21 | -11.8% (inactive)
COc1cc(OC)cc(C2=Nn3c(nnc3-c3ccccc3OC)SC2)c1 | 4.58% (inactive)
COc1ccc(C2=Nn3c(nnc3-c3ccccc3O)SC2)cc1OC | -9.78% (inactive)
O=C(Nc1ccc(O)c2ncccc12)c1ccccc1F | -19.4% (inactive)
COc1cc(F)c(S(=O)(=O)N2CCCN(S(=O)(=O)c3ccc4c(c3)OCCO4)CC2)c(F)c1 | 0.418% (inactive)
Oc1ccc(CNCc2ccccc2F)c2cccnc12 | -1.64% (inactive)
Cc1ccc(CNc2ncnc3ccc(-c4ccoc4C)cc23)o1 | -6.85% (inactive)
COc1cc(-c2no[n+]([O-])c2C#N)cc(OC)c1OC | 1.22% (inactive)
N#Cc1c(-c2ccc(Cl)cc2)no[n+]1[O-] | -2.28% (inactive)
COc1ccc(C2Nc3ccccc3C(=O)N2Cc2cccnc2)cc1COc1c(C)cc(NC(C)=O)cc1C (stereo not given) | 2.45% (inactive)
O=C(CN1C(=O)N/C(=C\c2cccn2-c2cccc(C(=O)O)c2)C1=O)Nc1ccc(Cl)cc1 | -2.55% (inactive)
CS(=O)(=O)c1ccc(C(=O)OCC(=O)N2CCOCC2)cc1[N+](=O)[O-] | -4.69% (inactive)
CS(=O)(=O)c1ccc(C(=O)OCC#CCSc2nnc(-c3cccc4ccccc34)o2)cc1 | 4.63% (inactive)
CCOC(=O)c1ccc(-c2ccc3ncnc(NCc4ncc[nH]4)c3c2)o1 | -5.02% (inactive)
CN1CCCC1CCNc1ncnc2ccc(-c3ccc4c(c3)OCO4)cc12 (stereo not given) | 4.66% (inactive)
